SW480 rereplic – A quantitative high throughput screen for small molecules that induce DNA re-replication in SW480 colon adenocarcinoma cells. SW480 DNA re-replication, Hoechst DNA content imaging, 48 h. Potency, µM (doses to about 46.1 µM), actives largely listed as activators. hit rate 1.8% among 340,000; note: nearly all actives have a fitted effect of over 55% in size
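Treated cells incubate 48 hr (37 C, 5% CO2), are stained 40 min with Hoechst, and nuclear fluorescence is enumerated; a rise in nuclei with high DNA signal marks re-replication.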
KB-3-1 tox – qHTS assay for MDR1-selective chemotherapeutics: Primary screen using the parental adenocarcinoma cell KB-3-1. KB-3-1 viability, CellTiter-Glo ATP luminescence, 72 h. Potency, µM (series often up to 46.1 µM), hits mostly cytotoxic. hit rate 1.4% among 400,000. AID 1347075, 2019; note: nearly all actives have a fitted effect of over 60% in size
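Here the drug-naive KB-3-1 line serves as comparator for MDR sub-line selectivity; cells received compound titrations, 72 h at 37 °C, then CellTiter-Glo readout.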
HT1080 IDH1KD tx – qHTS for induction of synthetic lethality in tumor cells producing 2HG: qHTS for the HT-1080-IDH1KD cell line | hit rate 2% among 360,000 | HT-1080 IDH1 knockdown viability, ATP luminescence, 48 h | Potency, µM (highest dose often 46.1 µM), actives largely listed as cytotoxic
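Cytotoxicity counter-line: IDH1KD HT-1080, 48 h, CellTiter-Glo. Curves classed by r2, magnitude and activity.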
MCF10A rerep – A quantitative high throughput screen for small molecules that induce DNA re-replication in MCF 10a normal breast cells. MCF 10A DNA re-replication, Hoechst nuclear intensity, 48 h. Potency, µM (highest dose often 46.1 µM), actives largely listed as activators. hit rate 2.9% among 350,000; note: nearly all actives have a fitted effect of over 50% in size
KB-V1 cytotox – qHTS assay for MDR1-selective chemotherapeutics: Primary screen using the drug-selected MDR subline cells KB-V1; KB-V1 MDR cells viability, CellTiter-Glo, 72 h; Potency, µM (doses to about 46.1 µM), actives largely listed as cytotoxic; hit rate 3.4% among 400,000; AID 1347076, 2019; note: nearly all actives have a fitted effect of over 60% in size
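KB-V1, DMEM (no phenol red) + 10% FBS; cpd pin-transferred, titration series; 72 h, 37 degrees C; CellTiter-Glo, luminescence. Data normalized, curve-fit.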
HT1080NT lethal – qHTS for induction of synthetic lethality in tumor cells producing 2HG: qHTS for the HT-1080-NT fibrosarcoma cell line; HT-1080-NT fibrosarcoma viability, CellTiter-Glo ATP luminescence, 48 h; Potency, µM (top dose mostly 46.1 µM), most hits filed as cytotoxic; hit rate 1.6% among 360,000;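 note: NT is the 2HG producing partner of a matched IDH1 knockdown line; nearly all actives have a fitted effect of over 55% in size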
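Compounds were tested in concentration-response format on HT-1080-NT cells for 48 hours at 37 degrees C. Cell viability came from CellTiter-Glo luminescence; curves were classified by r2, response magnitude and activity.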
Of the large screens only hits and unclear results are named; the others gave an inactive call; ! = a repeat was not active. Most compounds without a hit are left out; they make up all but 7.9% or so of the library. Calls come from the whole dose curve; as a rule, active = well fitted curve in the direction sought with a large enough effect; inconclusive = small, poorly fitted or top-dose-only effect, or another doubt; inactive = no such curve, though single readings can be large; an effect the other way counts as inactive or inconclusive.

Cc1nc2scc(-c3ccccc3)c2c(=O)n1N=C1C=CC(=O)C=C1	SW480 rereplic inconclusive, HT1080 IDH1KD tx inconclusive, MCF10A rerep inconclusive, KB-V1 cytotox inconclusive, HT1080NT lethal 18µM
Cc1ccc2nc(N3CCN(Cc4nnnn4C4CCCC4)CC3)c(C#N)cc2c1	MCF10A rerep inconclusive, KB-V1 cytotox 21µM
COc1cccc(C(NC(=O)c2ccccc2F)NC(=O)c2ccccc2F)c1	none
CC(=O)n1c2ccccc2c2nc3ccccc3nc21	none
COc1ccc2c(CNCc3ccccc3OC)c(C(=O)O)n(Cc3ccc(F)cc3Cl)c2c1	none (no result: SW480 rereplic, HT1080 IDH1KD tx, MCF10A rerep, HT1080NT lethal)
C/C=C/Cn1c(SCc2ccccc2)nc2c1c(=O)[nH]c(=O)n2C	KB-V1 cytotox 2.9µM
CCCN(CCC)c1nc(N)c(C#N)c(CC#N)c1C#N	MCF10A rerep 6.5µM
Cc1ccc(CSc2nc3ccncc3n2Cc2nc(-c3ccc(Cl)cc3)oc2C)cc1	none (no result: SW480 rereplic, HT1080 IDH1KD tx, MCF10A rerep, HT1080NT lethal)
CC(C)(C)c1nnc(NC(=O)CCS(=O)(=O)c2ccccc2)s1	SW480 rereplic inconclusive, HT1080 IDH1KD tx inconclusive, MCF10A rerep inconclusive
O=C1CC(O)(C(F)(F)F)Oc2c1ccc1ccccc21 (centres undefined)	SW480 rereplic inconclusive, MCF10A rerep 21µM, HT1080NT lethal inconclusive
CSc1ccc2c(c1)C(N1CCN(C)CC1)Cc1ccccc1S2 (centres undefined)	SW480 rereplic 27µM!, HT1080 IDH1KD tx 21µM, MCF10A rerep 27µM, HT1080NT lethal 26µM
COC(C(=O)NC1CCCCCCC1)c1ccccc1 (centres undefined)	KB-V1 cytotox 18µM
Cc1cc2oc(C(=O)Nc3ccc(S(=O)(=O)N(C)Cc4ccccc4)cc3)cc(=O)c2cc1C	KB-V1 cytotox inconclusive (no result: SW480 rereplic, HT1080 IDH1KD tx, MCF10A rerep, HT1080NT lethal)
CCOC(=O)C1=CC[C@@H](c2cccc(C)c2)N(S(=O)(=O)c2ccc(C)cc2)[C@H]1C(=O)OCC	KB-3-1 tox inconclusive, MCF10A rerep inconclusive, KB-V1 cytotox inconclusive
COc1cc(OC)c2c(c1)O/C(=C\c1ccccc1)C2=O	SW480 rereplic inconclusive, MCF10A rerep inconclusive
O=C(Cn1ncc2c1-c1ccccc1OC2)N1CCc2ccccc21	none
COc1ccc(N(C(=O)c2ccccc2)S(=O)(=O)c2cccs2)cc1	HT1080 IDH1KD tx inconclusive, MCF10A rerep inconclusive, HT1080NT lethal 16µM
COc1ccc(CNC(=O)c2cc(S(=O)(=O)N3CCCCC3)ccc2Cl)cc1OC	SW480 rereplic inconclusive, HT1080NT lethal 9.2µM
CC(=O)Nc1ccc(S(=O)(=O)NC2(C(F)(F)F)C(=O)Nc3c2c(=O)[nH]c(=O)n3-c2cccc(Cl)c2)cc1 (centres undefined)	KB-3-1 tox inconclusive (no result: SW480 rereplic, HT1080 IDH1KD tx, MCF10A rerep, HT1080NT lethal)
COc1ccc(C)cc1NC(=O)C1CCCN(S(=O)(=O)c2ccc3c(c2)oc(=O)n3C)C1 (centres undefined)	none (no result: SW480 rereplic, HT1080 IDH1KD tx, MCF10A rerep, HT1080NT lethal)
O=C(N/N=C\c1ccccn1)C1c2ccccc2Oc2ccccc21	SW480 rereplic 18µM, HT1080 IDH1KD tx inconclusive, HT1080NT lethal inconclusive
Cc1cccc(CN2CCN(C3CN(Cc4cn(Cc5cccc(Cl)c5)nn4)S(=O)(=O)C3)CC2)c1 (centres undefined)	KB-3-1 tox inconclusive (no result: SW480 rereplic, MCF10A rerep)
C=CCNC(=O)CSc1nc2sc3c(c2c(=O)n1CCCOC)CCC3	MCF10A rerep 6.5µM
CCn1ncc(CN2CCCC(C(=O)Nc3cccc(-c4cc5ccccc5[nH]4)c3)C2)c1C (centres undefined)	SW480 rereplic inconclusive, KB-3-1 tox inconclusive, HT1080 IDH1KD tx inconclusive, MCF10A rerep 16µM, KB-V1 cytotox inconclusive, HT1080NT lethal inconclusive
CCOC(=O)C1=C(C)NC(C)=C(C(=O)OCC)C1c1cccc([N+](=O)[O-])c1	KB-V1 cytotox inconclusive (no result: SW480 rereplic, MCF10A rerep)
CC(=O)c1ccc(Nc2cc(C)nc3c(C)cc(C)cc23)cc1	SW480 rereplic 2.6µM, KB-3-1 tox inconclusive, HT1080 IDH1KD tx 8.2µM, MCF10A rerep inconclusive, KB-V1 cytotox inconclusive, HT1080NT lethal 9.2µM
Cc1cc(C)c(NC(=O)C2CCN(c3nn4c(=O)cc(C)nc4s3)CC2)c(C)c1	none (no result: SW480 rereplic, HT1080 IDH1KD tx, MCF10A rerep, HT1080NT lethal)
Cc1ccc(CN2C(=O)N(c3ccc(C)c(Cl)c3)S(=O)(=O)c3ccccc32)cc1	none (no result: SW480 rereplic, HT1080 IDH1KD tx, MCF10A rerep, HT1080NT lethal)
Cc1nnc(SCC(=O)N2CCC(c3noc4ccc(F)cc34)CC2)s1	MCF10A rerep inconclusive, KB-V1 cytotox inconclusive
C#CCOC(=O)Nc1cccn(Cc2c(Cl)cccc2Cl)c1=O	SW480 rereplic inconclusive, KB-3-1 tox 10.3µM, HT1080 IDH1KD tx inconclusive, MCF10A rerep inconclusive, KB-V1 cytotox inconclusive, HT1080NT lethal inconclusive
CCOc1ccccc1NC(=O)C(Cc1ccccc1)NS(=O)(=O)c1ccc(Br)s1 (centres undefined)	KB-V1 cytotox inconclusive (no result: SW480 rereplic, HT1080 IDH1KD tx, MCF10A rerep, HT1080NT lethal)
CN(C)c1ccc(CNC(=O)C2(C)Cc3c(-c4cccc(C(F)(F)F)c4)ccnc3O2)cc1 (centres undefined)	KB-3-1 tox inconclusive, HT1080 IDH1KD tx 18µM, KB-V1 cytotox inconclusive, HT1080NT lethal inconclusive (no result: SW480 rereplic, MCF10A rerep)
Cc1ccc(Oc2cc(C)nc(-c3ccccc3O)n2)cc1	MCF10A rerep inconclusive
O=C(OCn1ncc(Br)c(Br)c1=O)c1ccccc1Cl	SW480 rereplic 5.6µM, KB-3-1 tox 18µM, HT1080 IDH1KD tx 6.5µM, MCF10A rerep 7.9µM, KB-V1 cytotox 5.8µM, HT1080NT lethal 8.2µM
CC1=C(C(=O)OCc2ccccc2)C(c2cccc([N+](=O)[O-])c2)NC(=O)N1C (centres undefined)	MCF10A rerep 0.82µM, KB-V1 cytotox inconclusive
O=S(=O)(Nc1nc2ccccc2nc1Cl)c1cccc(C(F)(F)F)c1	HT1080 IDH1KD tx inconclusive, MCF10A rerep 16µM, HT1080NT lethal inconclusive

Source: PubChem BioAssay (National Center for Advancing Translational Sciences (NCATS))
